Shiga inhibitor = inhibitors of Shiga toxin in Vero cells; Vero cells, Shiga toxin protein synthesis inhibition reporter; inhibition, % at 38.7 µM; hit rate 9.2% among 290,000; AID 2315; in the data active = inhibition mostly above about 28%, no sharp cut-off; inactive = mostly below about 43%; note: 0% is about no effect
VACV Venus inh = inhibitors of vaccinia virus (Venus reporter) | Vaccinia virus Venus reporter expression, fluorescence | Potency, µM (doses to about 36.5 µM), without a hit: at the highest dose activity change, negative = inhibition, most hits filed as inhibitors | hit rate 0.46% among 330,000 | AID 720580; calls by dose curve; tested in A549 cells; note: potency is the fitted concentration of half-maximal effect; % is set by controls: 0 for no effect and ±100 for the full control effect; nearly all actives have a fitted effect of over 30% in size
VACV mCherry inh = inhibitors of vaccinia virus infection (mCherry reporter signal). Vaccinia virus mCherry reporter infection, fluorescence. Potency, µM (highest dose often 36.5 µM), for inactives: top-dose activity change, negative = inhibition, hits mostly inhibitors. hit rate 0.63% among 310,000. AID 720579; calls by dose curve; tested in A549 cells; note: potency is the fitted concentration of half-maximal effect; % is set by controls: 0 for no effect and ±100 for the full control effect; nearly all actives have a fitted effect of over 35% in size
Lassa entry inh = blocks Lassa virus binding to or entry into cells | Lassa virus pseudotype entry inhibition, cell reporter | AID 540256 | Potency, µM (doses to about 37.9 µM), for inactives: top-dose activity change, negative = inhibition, actives largely listed as inhibitors | hit rate 1.2% among 300,000; calls by dose curve; tested in HEK293 cells; note: potency is the fitted concentration of half-maximal effect; % is set by controls: 0 for no effect and ±100 for the full control effect; nearly all actives have a fitted effect of over 50% in size
Marburg entry inh = Marburg virus entry inhibition | Marburg virus pseudotyped entry inhibition, cell reporter | Potency, µM (series often up to 37.8 µM), for the others: top-dose activity change, negative = inhibition, actives largely listed as inhibitors | hit rate 1.8% among 300,000; calls by dose curve; tested in HEK293 cells; note: potency is the fitted concentration of half-maximal effect; % is set by controls: 0 for no effect and ±100 for the full control effect
CHX counter = counter-screen for Shiga toxin inhibitors: cycloheximide protein synthesis inhibition; cell reporter, cycloheximide protein synthesis inhibition counterscreen; max response, %; hit rate 12% among 300,000; in the data active = max response mostly above about 13%, no sharp cut-off; inactive = mostly below about 14%; note: read at 38.3 µM for the half of the compounds with a filed dose; 0% is about no effect
* hit, by the source's call; i = inactive; u = inconclusive; x = no result given; + = active, no number; ! = repeats disagree; [ ] = remark or other dose. Shown is part of a subset that was picked to be rich in hits.

SMILES | Shiga inhibitor | VACV Venus inh | VACV mCherry inh | Lassa entry inh | Marburg entry inh | CHX counter
Cn1c(-c2ccccc2)cnc1N | 34.5 | -20.4% | -3.0% | 11.1% | 9.6%[46.1 µM] | 29.5*
CCCN(CCC)C(=O)Cn1c(=O)n(-c2ccc(CC)cc2)c(=O)c2ccc(C(=O)NCCc3ccccc3)cc21 | x | -24.7% | -29.6% | -7.5%[46.1 µM] | 14.1%[46.1 µM] | x
CC(C)NC(=O)Cn1ccc2cc(S(=O)(=O)N3CCCCCC3)ccc21 | x | 1.3% | -4.6% | 11.7%[46.1 µM] | x | x
CCCCCCCCCCCCCCCCn1cc[n+](Cc2ccccc2)c1C | -23.2 | x | x | x | x | -7.9
CC(C)c1nnc(NC(=O)CC(C)c2ccccc2)s1 (centres undefined) | 18.2 | -9.8% | i | -6.3% | -16.9% | 13.1
O=C(CC(=O)NC1CCCCC1)N/N=C/c1ccccc1[N+](=O)[O-] | 46.6* | -0.3% | u | 0.4%[46.1 µM] | 10.5%[46.1 µM] | 29.3*
C=CCc1ccc(OC(=O)c2ccccc2)c(OC)c1 | 21.8 | -16.7% | -17.6% | x | x | 24.2*
CCc1ccc(NC(=O)C2CCCN(S(=O)(=O)c3c(C)noc3/C=C/N(C)C)C2)cc1 (centres undefined) | x | -13.5%[7.34 µM] | -3.3%[7.34 µM] | 9.3%[46.1 µM] | -5.0%[46.1 µM] | x
CNC[C@H](CC1CCCCC1)NC[C@H](Cc1ccccc1)NCCC12CC3CC(CC(C3)C1)C2 | -17.8 | 10µM* | u | x | x | -8.2
CCN1C(=O)[C@@H]2[C@H]3[C@H](O)[C@H](O)CC(=NO[C@H](C)c4cn([C@H](CO)Cc5ccccc5)nn4)[C@@H]3CC[C@H]2C1=O | x | x | x | 25.3%[14.3 µM] | -10.9%[14.2 µM] | x
C/C(=N\NC(=O)C1CC1)c1ccc2c(c1)OCCO2 | 44.4 | -9.0% | -11.6% | u | 20.3%[46.1 µM] | 28.4*
O=C(Cn1c(-c2cccs2)cc2ccccc21)N1CCN(c2ccccc2F)CC1 | x | -9.4% | -4.9% | -4.3%[46.1 µM] | x | x
CCOc1ccc(/C=C2\SC(=O)N(CCNC(=O)C3COc4ccccc4O3)C2=O)cc1OC (centres undefined) | 16.5 | -23.0% | -25.3% | u | u | 19.3*
CC(=O)[O][Hg][c]1ccccc1 | x | u | 20µM* | x | x | x
Cc1ccc(C)c(NC(=O)CN2C(=O)CCc3ccccc32)c1 | x | -8.2%[7.34 µM] | -14.6%[7.34 µM] | u | x | x
COc1cccc(CN2CCC(n3cc(C(=O)N4CCCCC4)nn3)CC2)c1OC | x | -15.2% | -3.0% | x | x | x
O=C(Nc1nc(=O)c2ccccc2s1)c1ccccc1 | 94.8* | -26.0% | -10.3% | -24.9% | u | 46.3*
O=C(Nc1ccc(Cl)cc1C(=O)c1ccccc1)c1ccccc1Br | x | -4.1% | -5.6% | u | x | x
COc1ccc(CNc2oc(Cc3cccc4ccccc34)nc2C#N)cc1 | 7.2 | -26.5% | x | 17.8µM* | u | 11.4
CC1=C(C(=O)Nc2ccc(Cl)cc2)C(C(C)C)n2nc(SCc3cccc(C)c3)nc2N1 (centres undefined) | x | -5.0% | -9.4% | 3.8%[46.1 µM] | 4.7%[46.1 µM] | x
CCc1ccccc1NC(=O)C1=CC(c2ccc3c(c2)OCO3)=NS(=O)(=O)N1C | x | -1.1% | 1.8% | 18.1%[46.1 µM] | -15.4%[46.1 µM] | x
CCN(CC(=O)Nc1c(F)cccc1F)C(=O)/C=C/c1ccc2c(c1)OCO2 | x | -7.7% | -9.7% | u | u | x
CC(C(=O)Nc1ccc(OCc2ccccc2)cc1)N1CCCC1 (centres undefined) | 32.8* | -17.8% | i | 24.2%[46.1 µM] | u | 28.1*
Cc1ccc(C(=O)Nc2ccc(S(=O)(=O)Nc3cnc4ccccc4n3)cc2)cc1 | 71.6 | -0.3% | -8.6% | 16.6%[46.1 µM] | u | 20.0*
CC(C(=O)NCC1CCCCC1)N1CCN(S(=O)(=O)c2cccs2)CC1 (centres undefined) | x | -28.1% | -4.9% | u | -6.8% | x
SMILES | Shiga inhibitor | VACV Venus inh | VACV mCherry inh | Lassa entry inh | Marburg entry inh | CHX counter
COc1ccc(NC(=O)c2cc3ccccc3cc2OC)cc1OC | 22.8 | x | x | x | x | 14.9*
COC(=O)Nc1ccc(S(=O)(=O)N2CCC(Cc3ccccc3)CC2)cc1 | -10.8 | x | x | 20.6µM* | u | -1.9
Cc1ccc(-c2ccc(SCC(=O)c3ccccc3)nn2)cc1 | 66.4 | -16.8% | -15.5% | 3.1% | 0.3% | 30.5*
CC1=NN(c2ccccc2)C(=O)C1N=Nc1ccc(S(N)(=O)=O)cc1 (centres undefined) | -2.8 | x | x | x | x | 0.9
Cc1nn(-c2ccccc2)c(C)c1/C=N/NC(=O)c1ccccc1NS(=O)(=O)c1cccs1 | 9.6 | -3.8% | i | 6.2% | 5.0% | 5.4
CC(C)c1onc(C(=O)NCCc2ccccc2)c1[N+](=O)[O-] | 81.7* | 0.3% | i | 17.8%[46.1 µM] | u | 52.9*
O=C(OCCC12CC3CC(CC(C3)C1)C2)c1ccc(NCc2cc(O)ccc2O)cc1 | x | u | -22.3% | 1.26µM* | 1.78µM* | x
COc1cccc(CN(CC(=O)NCc2ccccc2)S(=O)(=O)CCl)c1 | x | -17.0% | -9.5% | x | x | x
O=C(Nc1ccc2[nH]c(=S)sc2c1)Nc1ccccc1F | 70* | x | x | x | x | 70*
COc1ccc(S(=O)(=O)NCc2cccnc2)cc1C | x | -11.1% | i | -16.6% | 29.3% | 3.7
CSc1nc2ccc3nc(NC(=O)c4ccc(C)cc4)sc3c2s1 | 9.6 | -18.3% | -14.4% | x | x | 4.8
NC(=O)c1ccccc1N/C=C/C(=O)c1ccccc1 | 56.4* | x | x | -1.8% | 11.1% | 47.3*
Cc1ccc(C(C)C)c(OCc2ccc(C(=O)Nc3ccc(S(N)(=O)=O)cc3C)o2)c1 | x | -26.4% | -27.3% | -22.1%[46.1 µM] | u | x
COc1ccc(C(=O)OCC(=O)N(C)C2CCS(=O)(=O)C2)cc1S(=O)(=O)N1CCCc2ccccc21 (centres undefined) | 40.9 | 2.3% | i | -1.6% | -2.2%[46.1 µM] | 20.0*
COc1ccc(-c2cnc(C(O)c3ccccc3)[nH]2)cc1 (centres undefined) | x | 1.6% | 10.8% | x | x | x
CC(=O)Nc1ccc(OCc2nnc(-c3ccc(Cl)cc3)o2)cc1 | 57.5 | 2.4% | -4.8% | -5.9%[46.1 µM] | 2.1%[46.1 µM] | 19.9*
CCOC(=O)c1ccc(OCCOc2ccccc2C)cc1 | x | -2.1% | -12.6% | u | -8.4% | 33.6*
CCCCNC(=O)Nc1ccc(Br)cn1 | 30.9* | u | x | 8.6% | 1.5% | 36.1*
Cc1cccc(NC(=O)C(NS(=O)(=O)c2cccc3nsnc23)c2ccccc2)c1C (centres undefined) | x | 0.2% | -6.3% | -5.3%[46.1 µM] | u | x
C=CCn1c(=S)[nH]c2nc3c(cc2c1=O)CCCC3 | 28.9* | -25.2% | -7.1% | 22.7% | 19.7% | 29.2*
CC(=O)c1sc(NC(=O)C(C)(C)C)nc1C | 22.9 | -7.9% | x | 17.0% | -0.8% | -2.3
COc1ccc(S(=O)(=O)N(C)C[C@H]2Oc3c(NS(=O)(=O)c4ccc(F)cc4)cccc3C(=O)N([C@H](C)CO)C[C@@H]2C)cc1 | x | u | -13.8% | x | x | x
Cc1cccc2c1N[C@H](C)C[C@@H]2C | x | x | x | x | 6.9% | x
CSCC[C@@H](C(=O)Nc1ccc2c(c1)OCCO2)N1Cc2ccccc2C1=O | 58.8 | -21.4% | -5.2% | x | x | 27.3*
O=C(N/N=C\c1coc2ccccc2c1=O)c1ccco1 | 16.3 | -1.8% | -0.5% | 9.2% | -6.4%[14.2 µM] | 13.9
